Assay outcomes as filed in PubChem BioAssay.
NALP1 inh = NALP1 inflammasome inhibitors in reconstituted yeast, colorimetric, S. cerevisiae, triplicate retest; S. cerevisiae NALP1/ASC/caspase-1 growth, X-gal OD620, 72 h; inhibition, % at 10 µM; 280,000 tested, 0.61% active; AID 2071, 2009; in the data active means inhibition mostly above about 24%, no sharp cut-off; inactive means mostly below about 32%
tim23-1 inh = growth inhibitors of tim23-1 mutant yeast, primary screen, luminescence, uHTS | S. cerevisiae tim23-1 growth, BacTiter-Glo luminescence, 24 h | inhibition, % at 20 µM | 330,000 tested, 1.3% active | AID 463212, 2010;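 active means growth inhibition of the mutant yeast at or above 50%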;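 further: temperature-sensitive mutant grown at 25 °C; plate controls were DMSO-treated mutant yeast for no effect and medium wells lacking yeast for full effect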
tim10-1 inh = growth inhibitors of tim10-1 mutant yeast, primary screen, luminescence, uHTS. 330,000 tested, 2.2% active. S. cerevisiae tim10-1 ts strain growth, BacTiter-Glo, 24 h. inhibition, % at 20 µM;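 active means inhibition of at least 40%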;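 further: mutant grown at 25 °C; 0% = DMSO wells with yeast and 100% = wells holding no yeast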
NALP3 yeast inh = NALP3 inflammasome inhibitors in reconstituted yeast, primary screen, luminescence, uHTS | Yeast reconstituted NLRP3/ASC/caspase-1, beta-gal luminescence, 24 h | inhibition, % at 10 µM | 330,000 tested, 0.39% active;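 active means inhibition of 50% or more; inactive means inhibition below 50%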;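 further: plate controls were induced DMSO wells for no effect and uninduced yeast grown without galactose for full effect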
TIM10 inh = growth inhibitors of isogenic TIM10 control yeast, primary screen, counter-screen for tim10-1 yeast inhibitor project, luminescence, uHTS. 330,000 tested, 1.4% active. inhibition, % at 10 µM. S. cerevisiae TIM10 strain growth, BacTiter-Glo luminescence, 24 h. AID 463195, 2010;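 active means inhibition of 40% or more at the single tested concentration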;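 further: wild-type TIM10 isogenic control strain grown at permissive 25 °C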
tim10-1 conf = growth inhibitors of tim10-1 mutant yeast, confirmation, single concentration, luminescence, S. cerevisiae; inhibition, % at 20 µM; 7,400 tested, 56% active; shares compounds with tim10-1 inh; S. cerevisiae tim10-1 ts strain growth, BacTiter-Glo, 24 h;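 active means inhibition of yeast growth at or above a set limit in either of two repeat tests at 20 µM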;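 further: tim10-1 mutant grown at permissive 25 °C to find synthetic lethal compounds; 0% = DMSO yeast wells and 100% = medium wells without yeast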
TIM10 conf = growth inhibitors of wild-type TIM10 yeast, confirmation, counter-screen for tim10-1 synthetic lethality project, single concentration, luminescence, S. cerevisiae | shares compounds with TIM10 inh | S. cerevisiae tim10 strain growth, BacTiter-Glo luminescence, 24 h | inhibition, % at 10 µM | 4,600 tested, 63% active;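 active means inhibition of yeast growth at or above a set limit in either of two replicates at 10 µM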;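 further: this counterscreen used the strain with wild-type TIM10; 0% = yeast with DMSO and 100% = medium wells lacking yeast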
Starred values were filed as active, the others as inactive; x = no result given. In the library only some 4.1% were active in any assay of this set; here they are far more common.

SMILES	NALP1 inh	tim23-1 inh	tim10-1 inh	NALP3 yeast inh	TIM10 inh	tim10-1 conf	TIM10 conf
CN(C)CCCN(C(=O)c1cc(Cl)sc1Cl)c1nc2cc3c(cc2s1)OCO3	24	46	63*	34	46*	55*	34*
COc1ccc(N2CCN(C(=O)COC(=O)CCOc3ccc(C)cc3)CC2)cc1	x	5	5	24	6	x	x
O=C(O)CCCCCNS(=O)(=O)c1ccc2c(c1)OCCO2	2	-14	8	15	4	x	x
COc1cc(NS(=O)(=O)c2ccc(NC(=S)NC(=O)COc3ccccc3OC)cc2)nc(OC)n1	3	17	6	8	1	x	x
O=C(Nc1cc(F)ccc1F)N1CCN(c2ccnc3cc(Cl)ccc23)CC1	x	21	22	33	11	x	x
O=C(COC(=O)c1ccc([N+](=O)[O-])s1)NCc1ccc(F)cc1	24	23	45*	18	64*	17	-9
Cc1cccc(NC(=O)N2C3CCCC2CC(NC(=O)C(C)(C)C)C3)c1 (stereo unspecified)	23	14	6	17	12	x	x
N#Cc1c(Cl)c(Cl)c2nnc(-c3ccc(Br)cc3)n2c1Cl	15	42	46*	6	58*	28	15
CCC(C)c1ccccc1N1CC(C(=O)Nc2ccc(S(=O)(=O)N3CCOCC3)cc2)CC1=O (stereo unspecified)	x	-9	5	9	11	x	x
COc1cccc(Nc2nc(-c3cccc(N4C(=O)c5ccccc5C4=O)c3)cs2)c1	11	15	22	13	21	x	x
CCn1c(SCC(=O)Nc2ccc(NC(C)=O)cc2)nc2c1c(=O)n(C)c(=O)n2C	5	7	-6	3	-17	x	x
O=C(/C=C/c1cccc([N+](=O)[O-])c1)n1cnc2ccccc21	-4	47	46*	49	45*	43*	39*
COc1ccc(Cn2c(SCc3ccc(C)cc3)nc3cc(OC)c(OC)cc3c2=N)cc1Cl	x	42	90*	19	62*	87*	-6
O=C(c1ccc(F)cc1)C(CN1CCOCC1)c1ccccc1 (stereo unspecified)	1	49	53*	42	57*	36*	64*
COc1cc2c(cc1OC)C(c1ccc(-c3ccc(Cl)cc3Cl)o1)=NCC2	20	45	51*	27	48*	27	36*
CCCN1C(=O)COc2ccc(-c3n[nH]c(=O)c4ccccc34)cc21	-1	-2	7	11	3	x	x
Cc1ccc(NC(=O)C2CC(=O)N(Cc3ccco3)C2)cc1 (stereo unspecified)	x	-2	8	9	5	x	x
C/C(=N\NC(=S)NCC(C)(C)C)c1cc(F)cc(F)c1O	4	50	42*	25	44*	41*	60*
C/C(=N\NC(=O)c1cccc(S(=O)(=O)N2CCCC2)c1)c1ccc(OCC(=O)N(C)C)cc1	x	1	-1	-6	4	x	x
CCN(C(=O)COC(=O)/C(=C/c1ccccc1)n1nnnc1C)C1CCCCC1	x	46	42*	20	41*	38*	45*
CCc1nonc1NC(=O)c1oc2ccc(F)cc2c1C	2	7	27	7	-13	x	x
CC(=O)c1cccc(NC(=O)NCc2ccc3c(c2)OCO3)c1	3	11	8	28	-2	x	x
O=C(Nc1cccc(S(=O)(=O)N2CCCCC2)c1)c1ccc(S(=O)(=O)C(F)F)cc1	11	4	18	-2	0	x	x
Cc1cc(C)c(C(=O)/C=C/c2ccc(C(C)C)cc2)c(=O)[nH]1	10	26	49*	24	43*	53*	37*
Cc1nnc(-c2cccc(Br)c2)c2cn(-c3ccccc3Cl)nc12	11	42	51*	-14	51*	39*	50*
SMILES	NALP1 inh	tim23-1 inh	tim10-1 inh	NALP3 yeast inh	TIM10 inh	tim10-1 conf	TIM10 conf
FC(F)(F)c1cccc(NC(=S)NCC2COc3ccccc3O2)c1 (stereo unspecified)	21	49	66*	1	48*	56*	57*
c1csc(-c2nc3c4ccccc4c4ccccc4c3[nH]2)c1	-68	32	41*	17	58*	21	29
COc1ccc(-n2c(SCC(=O)Nc3cc(C(=O)O)ccc3C)nc3ccccc3c2=O)cc1Cl	-13	28	-2	14	2	x	x
COc1ccc(-n2c(SCC(=O)NCc3ccco3)nc3c([nH]c4ccccc43)c2=O)cc1	18	-18	-9	14	-12	x	x
COCC(C)NC(=O)CCS(=O)(=O)c1nc(-c2ccc(OC)cc2)cc(C(F)(F)F)n1 (stereo unspecified)	10	7	19	-4	10	x	x
Oc1ccc(C(=S)N2CCN(c3cccc(Cl)c3)CC2)cc1	-1	25	41*	9	54*	53*	48*
c1ccc(Cn2c(-c3ccco3)nc3nc4ccccc4nc32)cc1	7	27	35	14	43*	x	-21
Oc1ccc(-c2nccc(-c3ccc(Br)cc3)n2)cc1	6	44	47*	-4	41*	49*	64*
CCOc1ccc(CCNC(=O)COC(=O)c2ccc[nH]c2=O)cc1OCC	x	-2	-1	3	6	x	x
Cc1scc(C(=O)N/N=C/c2ccc(OCC(C)C)cc2)c1C	-3	30	17	25	44*	x	20
Cc1sc2ncnc(N3CCCCC3)c2c1C	-1	39	19	19	5	x	x
Fc1ccc(C2C3=C(Nc4ncnn42)c2ccccc2OC3c2ccncc2)cc1 (stereo unspecified)	0	23	28	-5	22	x	x
NNc1nc2c(-c3ccc(F)cc3)nnn2c2ccccc12	4	26	46*	9	74*	56*	73*
CC(C)(C)c1ccc(OCC(=O)NNC(=S)NC(=O)c2ccco2)c(Br)c1	11	27	22	43	32	x	x
O=C1c2ccccc2S(=O)(=O)N1CC(O)Cn1ccc2ccccc21 (stereo unspecified)	12	45	42*	21	23	20	x
Cc1[nH]nc(N)c1N=Nc1ccc(Br)cc1	1	-264	14	19	29	x	x
O=C(N=Nc1c(O)[nH]c2ccc(Br)cc12)c1ccccc1-n1cccc1	-2	30	32	11	48*	x	35*
CC(=O)c1cccc(NC(=O)C2C(c3ccccc3)C2(Cl)Cl)c1 (stereo unspecified)	-18	23	45*	12	41*	21	23
O=C(c1ccc(F)cc1)C1CCN(C(=S)Nc2ccccc2Cl)CC1	-5	14	10	13	3	x	x
